Reference: PubChem BioAssay AID1259354 (Paczesny and Yang Labs, IUPUI and University of Michigan, 2018)
Values joined by “and” are separate entries in the source; they are usually repeats but may differ in a detail not shown here. Equal entries are not always repeated. Among all 78,000 compounds or so, about 1,800 (2.3%) were called active. Roughly 27% stayed inconclusive and do not appear here. Rule as the data show it: active = inhibition above about 30%; inconclusive = mostly about 10% to 28%; inactive = weaker than that. For the sample, actives were picked, then their nearest neighbours and some compounds at random.

Molecular target: Interleukin-1 receptor-like 1 (Homo sapiens) (UniProt Q01638)
Test: inhibitors of human ST2 (IL1RL1) binding to IL-33, primary screen, biochemical, AlphaLISA (AID 1259354)
Conditions: AlphaLISA ST2-Fc/biotin-IL-33 interaction, 1 h; at 17 µM, stronger effect = higher value

Sequence of Interleukin-1 receptor-like 1 (Homo sapiens) (Q01638 whole entry, looked up): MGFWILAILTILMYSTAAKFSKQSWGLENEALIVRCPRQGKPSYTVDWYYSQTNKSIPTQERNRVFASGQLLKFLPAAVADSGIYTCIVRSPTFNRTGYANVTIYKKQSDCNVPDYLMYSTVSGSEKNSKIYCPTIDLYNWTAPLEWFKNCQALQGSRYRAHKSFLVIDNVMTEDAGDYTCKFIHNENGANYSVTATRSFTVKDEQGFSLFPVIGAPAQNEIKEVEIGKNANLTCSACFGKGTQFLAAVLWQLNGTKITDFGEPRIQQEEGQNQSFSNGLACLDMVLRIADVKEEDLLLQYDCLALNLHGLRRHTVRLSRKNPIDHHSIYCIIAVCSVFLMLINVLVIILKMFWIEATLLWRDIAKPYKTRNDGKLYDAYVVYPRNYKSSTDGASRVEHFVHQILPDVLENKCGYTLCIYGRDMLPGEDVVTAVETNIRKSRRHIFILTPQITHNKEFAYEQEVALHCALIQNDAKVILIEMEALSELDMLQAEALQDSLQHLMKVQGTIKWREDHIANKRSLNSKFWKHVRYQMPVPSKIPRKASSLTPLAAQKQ

SMILES | inhibition
CCOC(=O)c1sc2nc3n(c(=O)c2c1C)N=C(c1ccccc1)CS3 | inactive
FC(F)(F)c1ccnc(NCc2cccnc2-n2ccnc2)c1 | inactive
Cc1csc(SCC(=O)N2CCC(c3cc(C(C)C)n[nH]3)CC2)n1 | inactive
Cc1cccc(NC(=O)c2ccc([N+](=O)[O-])o2)c1 | 42% (active)
O=C(O)c1cc(Br)ccc1N=Cc1nc(-c2ccccc2)oc1O | inactive
COc1ccc(Cl)cc1C(=O)N1CCN(c2cccc(Cl)c2)CC1 | inactive
O=C(COc1ccc([N+](=O)[O-])cc1)Nc1ccc(N2CCCC2)cc1 | 60% (active)
FC(F)(F)c1cccc(NCn2nnc3ccccc32)c1 | inactive
O=C(CN1C(=O)CC(c2ccccc2)Sc2ccccc21)NCc1ccco1 (stereo not drawn) | inactive
O=C1N=C(N2CCOCC2)S/C1=C/c1ccc(F)cc1 | inactive
O=C(NC1CCCCC1)N1CCC(n2cc(-c3ccccn3)nn2)CC1 | inactive
O=C(Nc1ccccc1)/C(=C/c1ccc2c(c1)OCO2)NC(=O)c1ccc(Br)o1 | inactive
CCN1CC(NC2CCN(c3ccc(OC)cc3)CC2)CC1=O (stereo not drawn) | inactive
Cc1ccc(-c2cc(N3CCN(S(=O)(=O)c4cc(C)c(C)cc4C)CC3)ncn2)cc1 | inactive
O=S(=O)(NCc1ccccc1)N1CCc2[nH]nc(C3CCC3)c2C1 | inactive
Cc1cc(NCCN2CCCCCC2)n2c(nc3ccccc32)c1C#N | 45% (active)
CCCCN(CC)S(=O)(=O)c1ccc2[nH]c(=O)cc(C(=O)NC3CCCCC3C)c2c1 (stereo not drawn) | inactive
C=CCNC(=O)c1cc2c(=O)n3cccc(C)c3nc2n1C | inactive
COc1cccc(N2CCN(Cc3cccs3)CC2)c1 | inactive
COC(=O)c1cccc(-c2nccn2CCc2cccc(F)c2)n1 | inactive
O=C(Nc1ccccc1-c1ccccc1)c1ccccc1[N+](=O)[O-] | inactive
Cc1nn(-c2cccc(Br)c2)c(C)c1[C@@H]1C=C[C@@H](NS(=O)(=O)c2ccccc2)C1 | inactive
CN(C)CCCn1c(-c2ccc(Cl)cc2)csc1=Nc1ccccc1 | 63% (active) and 45% (active)
COc1ccc(Nc2nc(Cl)nc(NCc3ccco3)n2)cc1 | inactive
COc1cc2c(C(=O)N3CCCC3)cn(C)c(=O)c2cc1OC | inactive

SMILES | inhibition
CCOc1ccc(Br)c(/C=C2\C(=O)Nc3ccc(Br)cc32)c1 | 60% (active)
COc1ccc(C2C(C(=O)N3CCC(C)CC3)c3cc(OC)c(OC)cc3C(=O)N2C)cc1 (stereo not drawn) | inactive
c1ccc(-c2csc3ncnc(N4CCCCC4)c23)cc1 | inactive
COCc1cc(CNC(=O)c2csc3c2CCCC3)[nH]n1 | inactive
O=c1oc2ccccc2c(O)c1C=Nc1ccc(I)cc1 | inactive
Fc1cccc(Cl)c1C1CC(c2ccccc2)Nc2ncnn21 (stereo not drawn) | inactive
CCN(CC)S(=O)(=O)c1ccc(C(=O)Nc2nnc(-c3cc(OC)cc(OC)c3)o2)cc1 | inactive
N#CC(c1ccco1)N1CCN(C(C#N)c2ccco2)CC1 (stereo not drawn) | inactive
O=[N+]([O-])c1ccccc1S(=O)(=O)Nc1cccc2cccnc12 | 33% (active)
COc1ccc([N+](=O)[O-])cc1NC(=O)c1ccc(-c2ccccc2)cc1 | inactive
N#Cc1c(SCC(=O)Nc2ccccn2)nsc1SCC(=O)Nc1ccccn1 | inactive
O=c1/c(=C/c2cccc([N+](=O)[O-])c2)sc2n1CN(c1cccc(C(F)(F)F)c1)CN=2 | inactive
O=S(=O)(c1ccc(Oc2ccc(Cl)cc2)cc1)c1ccc(Oc2ccc(Cl)cc2)cc1 | inactive
CCSc1ncc(CN2CC[C@@H](N(C)CCc3ccccn3)[C@H](O)C2)cn1 | inactive
COc1cc(OC)cc(C(=O)Nc2cc(N3CCCS3(=O)=O)ccc2OC)c1 | inactive
Cc1cc(/C=C2/C(=O)NC(=O)N(C)C2=O)c(C)n1-c1ccc(Cl)c(Cl)c1 | 34% (active)
COc1ccc(Cl)cc1NC(=O)c1nn(-c2ccc(Cl)cc2)c(=O)c2ccccc12 | inactive
COc1cccc(C(=O)Nc2sc3c(c2C(N)=O)CCCCCC3)c1 | inactive
COc1ccc(N2CN=c3s/c(=C/c4ccc([N+](=O)[O-])cc4)c(=O)n3C2)cc1 | inactive
COc1c(F)ccc(-c2nc(C(C)C)nn2-c2ccccn2)c1F | inactive
O=S(=O)(c1ccccc1)N1CCN(c2cc(-c3ccc(F)cc3)ncn2)CC1 | inactive
COc1ccc(C2CC(c3ccc(C)cc3)Nc3ncnn32)cc1 (stereo not drawn) | inactive
O=C(Nc1nc2c(cc3c4c(cccc42)CC3)s1)c1ccc(S(=O)(=O)N2CCOCC2)cc1 | inactive
CCCc1nc(CN(C)C(=O)c2c(O)cccc2O)no1 | inactive
Cc1ccnc(CC(C)N(C)C(=O)c2cc(CC(C)C)no2)c1 (stereo not drawn) | inactive

SMILES | inhibition
Cn1c(=O)c2c(nc(Cl)n2CC(=O)NC(C)(C)C)n(C)c1=O | inactive
COc1cc(OC)cc(C(=O)N2c3ccccc3Sc3ccccc32)c1 | inactive
Cc1ccccc1-c1cc(O)c2c(c1)CN(C(=O)C1C=CCN1)CCO2 (stereo not drawn) | inactive
c1ccc(CSc2ncc(C3NCCc4[nH]cnc43)cn2)cc1 (stereo not drawn) | inactive
Cc1c(F)cccc1NC(=O)C(C)Oc1ccc(Cl)cc1Cl (stereo not drawn) | inactive
O=c1nc2cc3[nH]c4c(=O)c5ccccc5c4[nH]c3cc2n1 | 46% (active)
COc1ccc(/C=C2\C(=O)N(c3ccc(Cl)c(C(=O)O)c3)N=C2C)cc1Br | 72% (active)
CCOCCCNC(=O)c1oc2ccc(S(=O)(=O)N3CCC(C)CC3)cc2c1C | inactive
CSCCNC(=O)CC1C(=O)NCCN1Cc1ccccc1 (stereo not drawn) | inactive
O=[N+]([O-])c1cc(Cl)ccc1N1CCCNCC1 | inactive
CCc1nc(C)ccc1OCC(=O)N1CCC2(CN(C)C(=O)O2)C1 (stereo not drawn) | 30% (active)
O=C(Nc1ccc2c(c1)OCCO2)c1cc2cc3ccc(Cl)cc3nc2o1 | 47% (active)
O=C(c1cccc(I)c1)n1nnc2ccccc21 | inactive
CC1CCc2nc(NC(=O)c3ccc(S(=O)(=O)N4CCc5ccccc54)cc3)sc2C1 (stereo not drawn) | 30% (active)
CNc1nc2c(C)cccn2c(=O)c1C=Nc1ccc(OC)cc1 | 98% (active)
CN(Cc1ccccc1)C(=O)CN1C(=O)/C(=C\c2cccc(Cl)c2)Sc2ccccc21 | 44% (active)
O=C(Nc1ccc([N+](=O)[O-])cc1Br)c1cncc(Br)c1 | 47% (active)
Cc1ccc(NC(=O)c2ccc(Br)o2)c(C)c1 | inactive
CCOc1ccc(NS(=O)(=O)c2ccc(Cl)cc2)cc1 | inactive
N#C/C(=C\c1cccc(F)c1)c1nc(-c2ccc3c(c2)OCO3)cs1 | inactive
COc1ccc(Nc2ccn(-c3nc(-c4ccccc4)oc3-c3ccccc3)c(=O)n2)cc1 | inactive
COc1cccc(-c2c(C#N)c(N)n3c(nc4ccccc43)c2C#N)c1 | inactive
O=C(CCn1cnnn1)NCc1cnn2ccccc12 | 30% (active)
Cc1cccc(C(CC(=O)N2CCOCC2)c2ccccc2)c1O (stereo not drawn) | inactive
O=C(CCCc1ccccc1)NC1CCCCC1 | inactive

SMILES | inhibition
Cc1cccc(NC(=O)CN2C(=O)CC(c3ccccc3)=Nc3ccccc32)c1 | inactive
Cc1c(Cl)c([N+](=O)[O-])nn1CCCC(=O)Nc1cc(Cl)ccc1Cl | inactive
Cc1cccc(-c2nc(N3CCCC3)c3ccccc3n2)c1 | inactive
O=C(Nc1nnc(-c2cccs2)o1)c1ccc(S(=O)(=O)N2CCCc3ccccc32)cc1 | inactive
Cc1nc(CC(=O)NCCc2csc(-c3cccnc3)n2)cs1 | inactive
CCc1ccc(S(=O)(=O)N=C2C=C(Nc3ccc(OC)cc3)C(=O)c3ccccc32)cc1 | 95% (active)
O=C(CN1C(=O)CC(c2ccccc2)=Nc2ccccc21)Nc1ccc(Cl)cc1 | inactive
CN(Cc1ccccc1)C(=O)CN(C)S(=O)(=O)c1ccc(Cl)cc1 | inactive
CC1CCCC(NC(=O)C2CCCN(S(=O)(=O)c3cnc[nH]3)C2)C1C (stereo not drawn) | inactive
CCc1cccc(NS(=O)(=O)c2cc(Br)cc3c2N(C(C)=O)C(C)C3)c1 (stereo not drawn) | inactive
O=C(O)Cn1c2ccccc2c2cc(Cl)ccc21 | inactive
O=C(Nc1ncnc2sc3c(c12)CCCC3)c1ccccc1 | inactive
COc1ccc(-c2nc3cc(N=Cc4cccc(OC)c4O)ccc3o2)cc1 | 43% (active)
O=C1C(Nc2ccc(Br)cc2)=CC(=NS(=O)(=O)c2cccs2)c2ccccc21 | 79% (active)
Cc1ccc(-n2c(SCC(=O)Nc3ccc([N+](=O)[O-])cc3)nc3c(c2=O)SCC3)cc1 | 36% (active)
O=C(CCCn1cnnn1)N1CCOC(c2ccc(Cl)c(Cl)c2)C1 (stereo not drawn) | inactive
O=C(CN1CCOC1=O)NCc1cnn2ccccc12 | inactive
O=C(CN1CCN(Cc2cccc(Cl)c2)C1=O)N1CCCC1 | inactive
COc1ccc(CC(=O)Nc2ccc(-c3nnc(-c4ccccc4)o3)cc2)cc1 | inactive
CCc1ccc(NC(=O)c2ccc(CN3CCOCC3)cc2)cc1 | inactive
CN(C)c1ccc(/C=C\c2nc3ccccc3c(=O)n2-c2ccc(C(=O)O)cc2)cc1 | inactive
O=C(c1ccco1)N1CCN(c2ccc([N+](=O)[O-])cc2)CC1 | inactive
Cc1ccc(NC(=O)CNCC(C)c2ccccc2)c(C)c1 (stereo not drawn) | inactive
O=[N+]([O-])c1ccc(O)c(C=Nc2ccc3oc(-c4ccccc4)nc3c2)c1 | inactive
CC(=O)Nc1ncc2c(n1)CC(c1ccc(F)cc1)CC2=O (stereo not drawn) | inactive

SMILES | inhibition
O=C1CN(C(=O)c2nn(CCCc3ccccc3)c3c2CN(Cc2cccnc2)CC3)CCN1 | inactive
COc1ccc(OC)c(S(=O)(=O)NCCC(C)C)c1 | inactive
COc1ccc(N2CN=c3s/c(=C\c4ccccn4)c(=O)n3C2)cc1 | 32% (active)
COc1ccc(C(=O)NC(Nc2ccccc2Cl)C(Cl)(Cl)Cl)cc1 (stereo not drawn) | inactive
O=C1CC2(CCCCC2)Oc2ccc(OCC(=O)N3CCOCC3)cc21 | inactive
O=C(NC[C@H]1O[C@@H](CO)[C@@H](O)[C@H]1N1CCc2ccccc2C1)Nc1ccccc1 | inactive
COc1ccc(Nc2nc(Nc3ccc(OC)cc3)nc(N3CCNCC3)n2)cc1 | 31% (active)
CC(=O)C1=C(C)OC(N)=C(C#N)C1c1ccccc1 (stereo not drawn) | inactive
CCOc1ccc(NS(=O)(=O)c2ccc(NC(=O)c3ccccc3Br)cc2)cc1 | inactive
COc1ccc(S(=O)(=O)ON=C2C=CC(=O)C=C2)cc1 | 32% (active)
O=C(CN1CCN(Cc2ccc(F)cc2)C1=O)NCC1CCCO1 (stereo not drawn) | inactive
O=[N+]([O-])c1cccc(-c2noc([C@@H]3C[C@@H](O)CN3Cc3ccc(C(F)(F)F)cc3)n2)c1 | inactive
Clc1ccc(-c2csc(Nc3ncccn3)n2)cc1 | inactive
CCC1=Nc2cc(C(=O)NCCN(CC)CC)ccc2Sc2ccc(C)cc21 | inactive
O=C(Nc1cccc(-c2cccc(Cl)c2)c1)C1CCN(C(=O)c2ccccc2)CC1 | inactive
O=[N+]([O-])c1ccc(CN2CCN(Cc3ccccc3)CC2)s1 | inactive
Cc1cccc(OCC(=O)Nc2ccc(-c3nc4ncccc4o3)cc2)c1 | inactive
CN1CCN(C(=O)CC2(c3ccccc3Cl)CC(=O)N(C3CCCC3)C2=O)[C@@H](c2ccccc2)C1 (stereo partly drawn) | inactive
CC1CCN(S(=O)(=O)c2ccc(Cl)c(S(=O)(=O)N3CCC(C)CC3)c2)CC1 | inactive
Cc1[nH]c2ccc(CNC(=O)[C@@H](O)Cc3ccccc3)cc2c1C | inactive
O=c1c2c(nc(SCc3ccccc3)n1-c1ccc(Br)cc1)CCS2 | inactive
Cc1ccc(-n2c(SCC(=O)Nc3ccccc3C(F)(F)F)nc3c(c2=O)SCC3)cc1 | inactive
O=C1CCCc2oc3c(Cl)cc(NS(=O)(=O)c4cccc5ccccc45)cc3c21 | inactive
